PubChem BioAssay (NCI)
Where “and” joins values, the source holds several entries; their conditions need not be identical. Identical values can stand only once. The panel holds about 83,000 compounds, 20% with a hit somewhere; the sample as a whole holds those more often.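 Negative percent growth values reflect cell death: -40 means 40% of the cells present at the start died, and -100 means all died.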 A number with no mark means an inactive call. Calls of active or inactive are those of the source. Rule for the calls: active = growth percent below 10; inactive = the rest.

system: MDA-MB-468 breast; assay: NCI-60 one-dose screen, 48 h (100 = growth as untreated, 0 = no growth, -100 = all killed); conditions: 10 µM unless noted

Row | Structure (SMILES) | growth
1 | Nc1c(C(=O)Nc2cccc3c2OCCO3)sc2nc3c(cc12)CN(Cc1ccccc1)CC3 | 38.8%
2 | Cc1cccc2c(=O)c3c(sc12)c(NCCCN)nc1ccccc13 | -38.5% (active)
3 | c1ccc(CC(NCCNC(Cc2ccccc2)c2ccccc2)c2ccccc2)cc1 (stereo not given) | -32.9% (active)
4 | CN(C)c1ccc2cc(-c3nc4ccccc4s3)c(N)nc2c1 | 56.9%
5 | COc1ccc(C2=C(c3cccc(OC)c3)C(=O)c3ccc(C)nc3C2=O)cc1 | -60.8% (active)
6 | O=C1C(Cl)=C(NCCCCCCNC2=C(Cl)C(=O)c3ccccc3C2=O)C(=O)c2ccccc21 | 89.2%
7 | COc1cc(NCCN(CC(C)C)C2CCCC2)c2ncccc2c1 | -13.9% (active)
8 | N#CC1=C(N)Oc2c(ccc3ccccc23)C1c1ccccc1Cl (stereo not given) | 8.77% (active)
9 | O=C(c1ccccc1)C1CCC1 | 110%
10 | CCOc1cc2c(cc1OCC)C(c1cc(OC)c(O)cc1Cl)NCC2 (stereo not given) | 61.4%
11 | Cc1ccc(S(=O)(=O)c2nc(-c3ccc(F)cc3)oc2S(C)(=O)=O)cc1 | 57.7%
12 | Cc1ccc(N=Nc2c(N)nc(N)[nH]c2=O)cc1C | 84.5%
13 | COc1cc(C)c2sc3ccccc3c(=O)c2c1NCCN(C)C | 49%
14 | CCOC(=O)/C(C#N)=C(/C)C1CC1 | 98.3%
15 | CCCCOC(=O)c1ccc(NC(=O)C(C)N2CCOCC2)cc1 (stereo not given) | 97%
16 | C[C@H]1[C@H](C)CC[C@]2(C(=O)N3CCN(C)CC3)CC[C@]3(C)C(=CC[C@@H]4[C@@]5(C)C/C(=C/c6cccnc6)C(=O)C(C)(C)[C@@H]5CC[C@]43C)[C@H]12 | -83.2% (active)
17 | Cc1cc(C(=O)c2ccccc2)cc(C)c1O | 111%
18 | CCn1cc(C(=O)O)c(=O)c2cc(F)c(N3CCN(S(=O)(=O)c4c(C)cc(C)cc4C)CC3)cc21 | 80.3%
19 | COc1ccc2c(c1)O/C(=C\c1ncc([N+](=O)[O-])n1C)C2=O | -7.9% (active)
20 | O=C(OC1CCCC1)c1ccccc1Cl | 132%

Row | Structure (SMILES) | growth
21 | CCN(CC)CCCNc1cc(OC)cc2nc3cc(Cl)ccc3nc12 | 11%
22 | CC(C)(C)OC(=O)NCc1cccc(N=C=S)c1 | 39.4%
23 | CCN(CC)CCOc1ccc(C(=C(C)Cc2ccc(OC)cc2)c2ccc(OCCN(CC)CC)cc2)cc1 | -25.4% (active)
24 | CC(C)N1C(=O)/C(=C2\SC(=S)N(C(C)C)C2=O)SC1=S | 97.1%
25 | CNC1=C([N+](=O)[O-])C(c2ccc(OC)cc2)C(C#N)=C(c2cccs2)O1 (stereo not given) | 117%
26 | COc1ccc2c(c1)C(=O)/C(=C/c1cccnc1)CC2 | 100%
27 | NC1CCC(C(=O)O)CC1 (stereo not given) | 99.8% and 107%
28 | CC1=C[C@H]2c3c(c(O)c(O)c4oc5cc(O)ccc5c(=O)c34)[C@H](c3cc(O)c(O)c4oc5cc(O)ccc5c(=O)c34)[C@H]2C(C)(C)C1 | 34.3%
29 | COc1cc(OC)c2sc(-c3ccc(-n4cncc4-c4cc(OC)c(OC)c(OC)c4)cc3)nc2c1 | 43.5%
30 | FC1(F)CCN(Cc2c[nH]c3cc(Cl)ccc23)C[C@H]1CCc1ccccc1 | 9.33% (active)
31 | O=C(Nc1cccc(-n2ccc3c(NC(=O)c4ccccc4)nccc32)c1)Nc1ccc(Cl)c(C(F)(F)F)c1 | -3.83% (active)
32 | CCn1cc(C(=O)O)c(=O)c2cc(F)c(N3CCN(S(=O)(=O)c4cccc5ccccc45)CC3)cc21 | 4.79% (active)
33 | CC[C@H](Nc1nc(N)nc(C)c1C#N)c1nc2cccc(NCCCCCC(=O)NO)c2c(=O)n1-c1ccccc1 | 11.7%
34 | Cc1cc(Nc2nc(N3CCNCC3)nc3ccccc23)n[nH]1 | 76.6%
35 | Cc1cc(Cl)nc(N(CCCNc2ccnc3cc(Cl)ccc23)Cc2ccco2)n1 | 0.466% (active)
36 | COc1cc2cc(NCc3ccc(Cl)cc3)nc(C)c2cc1OC | 63.4%
37 | COc1ccccc1/C=N/NC1=NC2C(N1)N(C)C(=O)N2C (stereo not given) | 106%
38 | C=C1CCC2C(C)(CO)C(O)CCC2(C)C1C/C=C1/C(=O)OCC1Oc1ccccc1C (stereo not given) | 60%
39 | O=C1Nc2ccccc2/C1=N\c1nnc(-c2ccccc2)o1 | 69.6%
40 | CCCCn1cnc2c(SCc3ccc([N+](=O)[O-])cc3)nc(N)nc21 | 80.8%
